test system: Aedes aegypti larvae; assay: larval motility relative to same well at 0 h (fraction); higher = more motile (less active compound), active = 0.4 or less; conditions: 10 µM; 2 h
Method: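 MMV Pandemic Response Box compounds were tested at 10 µM (1% v/v DMSO) on Aedes aegypti larvae (18-24 h after hatching, about 10 per well, 96-well plates). Motility was quantified with INVAPP (200-frame movies) at 0, 2 and 24 h. Each well's motility was divided by its own 0 h score, and the median of 3 independent screens is reported.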

Which larval motility does the source give for `O=C(Cc1ccccc1F)Nc1nc2ccccc2[nH]1` here?
The larval motility was 0.888 (inactive).

`CC(C)n1cnc2c(NCc3ccccc3)nc(NCc3ccccc3)nc21` was tested. Which larval motility did it give?
The larval motility was 1.3 (inactive).

How did the larval motility turn out when `CCc1nc2ccc(Cl)cn2c1C(=O)NCc1ccc(N2CCC(c3ccc(OC(F)(F)F)cc3)CC2)cc1` was run?
Its larval motility is 0.959 (inactive).

Which larval motility does the source give for `CC(C)Oc1ccc(-c2nc(-c3cccc4c3CC[C@@H]4NCCO)no2)cc1C#N` here?
Its larval motility is 1.2 (inactive).

With `CNc1nc(=O)[nH]cc1F` as the compound, how does the larval motility read?
Its larval motility is 0.634 (inactive).

`Cc1onc(-c2ccccc2)c1-c1ccc(S(N)(=O)=O)cc1` was tested. Which larval motility did it give?
Its larval motility is 0.513 (inactive).

For `CC(=O)N1CCN(c2ccc(OCC3COC(Cn4ccnc4)(c4ccc(Cl)cc4Cl)O3)cc2)CC1` (stereo not given), which larval motility is on record?
The larval motility was 0.527 (inactive).

Which larval motility does the source give for `CCNC(=O)Nc1cc(-c2ccccc2)c(-c2cncc(C(=O)O)c2)cn1` here?
The larval motility was 0.236 (active).

For `C[C@H](Cn1cnc2c(N)ncnc21)OCP(=O)(O)O`, which larval motility is on record?
The larval motility was 1.31 (inactive).

How did the larval motility turn out when `C=CCN(C(=O)OCc1ccc([N+](=O)[O-])cc1)C1CCN(CC[C@](C)(CN(C)S(=O)(=O)c2ccccc2)c2ccccc2)CC1` was run?
The larval motility was 0.847 (inactive).

`Clc1cc(Cl)c2c(c1)CCc1ccccc1C2n1ccnc1` (stereo not given) was tested. Which larval motility did it give?
The larval motility was 0.769 (inactive).

For `CN(C)CCCNC(=O)c1ccc(-c2cc(O)c3ncccc3c2)cc1`, which larval motility is on record?
Its larval motility is 0.79 (inactive).

How did the larval motility turn out when `O=C(Nc1[nH]c(=O)ncc1F)c1ccccc1` was run?
The larval motility was 0.527 (inactive).

How did the larval motility turn out when `CCOC(=O)/C=C/[C@H](C[C@@H]1CCNC1=O)NC(=O)[C@@H](CC(=O)[C@@H](NC(=O)c1cc(C)on1)C(C)C)Cc1ccc(F)cc1` was run?
The larval motility was 1.26 (inactive).

Which larval motility does the source give for `CC(C)(C)OC(=O)NCc1ccc(C(=O)N[C@H]2CCOC2=O)cc1` here?
Its larval motility is 0.701 (inactive).

Which larval motility does the source give for `CC(=O)O[C@H]1C[C@@]2(C)[C@@H](C[C@@H](O)[C@H]3[C@@]4(C)CC[C@@H](O)[C@@H](C)[C@@H]4CC[C@@]32C)/C1=C(\CCC=C(C)C)C(=O)O` here?
Its larval motility is 0.95 (inactive).

`OB1OCc2cc(Cl)ccc21` was tested. Which larval motility did it give?
The larval motility was 0.664 (inactive).

How did the larval motility turn out when `CCC(C)NCC(O)Cn1c2ccc(Cl)cc2c2cc(Cl)ccc21` (stereo not given) was run?
The larval motility was 0.799 (inactive).

How did the larval motility turn out when `Oc1cccc(C(Nc2nccs2)c2ccc3cccnc3c2O)c1` (stereo not given) was run?
Its larval motility is 1.09 (inactive).

`COc1ccc(SC(=O)N[C@H](CCC(=O)O)C(=O)O)cc1` was tested. Which larval motility did it give?
Its larval motility is 0.861 (inactive).

same assay, conditions: 10 µM; 24 h

`O=C(Cc1ccccc1F)Nc1nc2ccccc2[nH]1` was tested. Which larval motility did it give?
The larval motility was 0.669 (inactive).

For `CC(C)n1cnc2c(NCc3ccccc3)nc(NCc3ccccc3)nc21`, which larval motility is on record?
The larval motility was 1.42 (inactive).

Which larval motility does the source give for `CCc1nc2ccc(Cl)cn2c1C(=O)NCc1ccc(N2CCC(c3ccc(OC(F)(F)F)cc3)CC2)cc1` here?
The larval motility was 0.891 (inactive).

How did the larval motility turn out when `CC(C)Oc1ccc(-c2nc(-c3cccc4c3CC[C@@H]4NCCO)no2)cc1C#N` was run?
The larval motility was 1.25 (inactive).

For `CNc1nc(=O)[nH]cc1F`, which larval motility is on record?
The larval motility was 0.909 (inactive).

Which larval motility does the source give for `Cc1onc(-c2ccccc2)c1-c1ccc(S(N)(=O)=O)cc1` here?
The larval motility was 0.435 (inactive).

For `CC(=O)N1CCN(c2ccc(OCC3COC(Cn4ccnc4)(c4ccc(Cl)cc4Cl)O3)cc2)CC1` (stereo not given), which larval motility is on record?
Its larval motility is 1.14 (inactive).

Which larval motility does the source give for `CCNC(=O)Nc1cc(-c2ccccc2)c(-c2cncc(C(=O)O)c2)cn1` here?
Its larval motility is 0.433 (inactive).

With `C[C@H](Cn1cnc2c(N)ncnc21)OCP(=O)(O)O` as the compound, how does the larval motility read?
Its larval motility is 1.07 (inactive).

How did the larval motility turn out when `C=CCN(C(=O)OCc1ccc([N+](=O)[O-])cc1)C1CCN(CC[C@](C)(CN(C)S(=O)(=O)c2ccccc2)c2ccccc2)CC1` was run?
The larval motility was 0.852 (inactive).

How did the larval motility turn out when `Clc1cc(Cl)c2c(c1)CCc1ccccc1C2n1ccnc1` (stereo not given) was run?
Its larval motility is 0.987 (inactive).

Which larval motility does the source give for `CN(C)CCCNC(=O)c1ccc(-c2cc(O)c3ncccc3c2)cc1` here?
The larval motility was 0.683 (inactive).

Which larval motility does the source give for `O=C(Nc1[nH]c(=O)ncc1F)c1ccccc1` here?
The larval motility was 0.773 (inactive).

`CCOC(=O)/C=C/[C@H](C[C@@H]1CCNC1=O)NC(=O)[C@@H](CC(=O)[C@@H](NC(=O)c1cc(C)on1)C(C)C)Cc1ccc(F)cc1` was tested. Which larval motility did it give?
The larval motility was 1.09 (inactive).

With `CC(C)(C)OC(=O)NCc1ccc(C(=O)N[C@H]2CCOC2=O)cc1` as the compound, how does the larval motility read?
The larval motility was 0.769 (inactive).

Which larval motility does the source give for `CC(=O)O[C@H]1C[C@@]2(C)[C@@H](C[C@@H](O)[C@H]3[C@@]4(C)CC[C@@H](O)[C@@H](C)[C@@H]4CC[C@@]32C)/C1=C(\CCC=C(C)C)C(=O)O` here?
The larval motility was 0.825 (inactive).

For `OB1OCc2cc(Cl)ccc21`, which larval motility is on record?
The larval motility was 1.04 (inactive).

With `CCC(C)NCC(O)Cn1c2ccc(Cl)cc2c2cc(Cl)ccc21` (stereo not given) as the compound, how does the larval motility read?
The larval motility was 1 (inactive).

`Oc1cccc(C(Nc2nccs2)c2ccc3cccnc3c2O)c1` (stereo not given) was tested. Which larval motility did it give?
Its larval motility is 0.912 (inactive).

`COc1ccc(SC(=O)N[C@H](CCC(=O)O)C(=O)O)cc1` was tested. Which larval motility did it give?
Its larval motility is 0.93 (inactive).

— the supplement of paper PMC8540655
